Source: PubChem BioAssay
A selection: hits, their analogues and other compounds. The true share with any hit is near 3.9%.
3CLpro inhibitor – SARS-CoV 3CLpro protease inhibition; recombinant SARS-CoV 3CLpro, quenched FRET peptide cleavage; inhibition, % at 6 µM; actives 0.14% (n = 290,000); AID 1706; in the data active = inhibition above about 12%
BoNT F protease – BoNT F light chain protease inhibition; Multiplex microsphere protease cleavage assay, flow cytometry; inhibition, % at 10 µM; actives 0.22% (n = 360,000); AID 588497; in the data active = inhibition above about 35%, passing the limit was not always enough; inconclusive = no clear call, values can overlap the other calls; also: plate controls were buffer without enzyme for full effect and enzyme alone for no effect
CCHF vOTU inh-1 – CCHFV vOTU protease inhibition. actives 0.55% (n = 370,000). inhibition, % at 11.5 µM. Pep-AMC fluorescence; also: 0% = vehicle wells with enzyme and 100% = no enzyme wells
Bead autofluor – counter-screen for toxin protease inhibitors: compound fluorescence; AID 624483; fluorescence intensity (test concentration not listed); compound autofluorescence counterscreen, microsphere flow cytometry; active compounds read high; actives 3.1% (n = 360,000); in the data active = fluorescence intensity above about 16000; inconclusive = no clear call, values can overlap the other calls
Anthrax LF prot – inhibitors of Bacillus anthracis lethal factor protease; inhibition, % at 10 µM; actives 0.12% (n = 360,000); multiplex microsphere protease cleavage assay, LF; P15917; in the data active = inhibition above about 30%; inconclusive = no clear call, values can overlap the other calls; also: plate controls were buffer without enzyme for full effect and enzyme alone for no effect
BoNT A protease – inhibitors of Botulinum neurotoxin A light chain protease; multiplex microsphere protease substrate cleavage, flow cytometry; inhibition, % at 10 µM; actives 0.17% (n = 360,000); in the data active = inhibition above about 30%; inconclusive = no clear call, values can overlap the other calls; also: plate controls were buffer without enzyme for full effect and enzyme alone for no effect
CCHF vOTU inh-2 – CCHFV vOTU protease inhibition, confirmation. shares compounds with CCHF vOTU inh-1. Recombinant CCHFV vOTU, Pep-AMC fluorescence. inhibition, % at 11.5 µM. actives 17% (n = 1,900). AID 686976
An asterisk follows results filed as active; ? = inconclusive; nt = no result given. Rule as the data show it, unless noted: active = inhibition above about 30%; inactive = the rest.

SMILES	3CLpro inhibitor	BoNT F protease	CCHF vOTU inh-1	Bead autofluor	Anthrax LF prot	BoNT A protease	CCHF vOTU inh-2
CC1=NN(c2ccc(C(=O)O)c(N)c2)C(=O)C1	-2	0	83*	2038	2	0	-13
O=C(Nc1cccnc1)c1ccc(NS(=O)(=O)c2cc([N+](=O)[O-])ccc2Cl)cc1	-1	-1	15	5353	-2	-1	nt
O=S1(=O)c2c(NCc3ccco3)cccc2Oc2ccccc2CN1Cc1cn(Cc2cccc(F)c2)nn1	nt	nt	-1	nt	nt	nt	nt
O=c1cc(-c2ccc(O)c(-c3c(O)cc(O)c4c(=O)cc(-c5ccc(O)cc5)oc34)c2)oc2cc(O)cc(O)c12	-3	2	30*	3390	-7	0	-3
Cc1cccc(-c2onc3ccc(C(=O)/C=C/N(C)C)cc23)c1	6	-7	33*	3583	10	4	-16
CC(O)(c1ccc(F)c(F)c1)c1nc(-c2cccc(C(F)(F)F)c2)cs1 (stereo not drawn)	nt	-1	39*	2800	-1	0	5
COC(=O)COc1ccc(S(=O)(=O)NC2CCCCCC2)cc1	0	0	55*	5085	2	0	-17
Cc1cc(C)c(S(=O)(=O)N2CCOC23CCN(S(C)(=O)=O)CC3)c(C)c1	nt	5	3	3444	-9	0	nt
Cc1ccc(NC2=C(NCCO)C(=O)c3ccccc3C2=O)cc1	7	-1	115*	1948	1	0	42*
CC(C)C(=O)N1CCCC1(C)C(=O)NCc1ccccn1 (stereo not drawn)	nt	0	5	4002	-3	0	nt
O=C(OCc1ccccc1)C1CCCN1C(=O)c1cccs1 (stereo not drawn)	-1	0	10	3512	-1	0	nt
CCCCCCCN(c1ccccc1)C1C[C@H]2CCCC(=O)N3CC[C@@H](C1)[C@@H]23 (stereo partly drawn)	nt	nt	14	nt	nt	nt	nt
O=C(COC(=O)c1ccc([N+](=O)[O-])s1)Nc1ncc(C(F)(F)F)cc1Cl	-2	0	49*	2564	3	1	64*
CC(C)(C)C1CCC2(CC1)C(C#N)=C(SCC(=O)NC1CCCCC1)NC(=O)C2C#N (stereo not drawn)	5	0	-6	7931	-2	-1	nt
C[C@H]1CN([C@@H](C)CO)C(=O)CCCn2nncc2CO[C@@H]1CN(C)C(=O)Nc1cccc2ccccc12	nt	1	4	4000	-6	0	nt
CCCCCCCCN1C(=O)[C@H](CC(=O)NCc2cccs2)C[C@@]2(C(=O)OCC)CCCC=C12	nt	-6	31*	5818	-1	0	14
COCCCNC(=O)/C=C/c1ccc(Cl)cc1Cl	6	-17	-6	3758	-10	-1	nt
O=C(c1cc(-c2cccnc2)nc2ccc(Br)cc12)N1CCC2(CC1)OCCO2	-2	nt	nt	nt	nt	nt	nt
O=C(OCC(=O)N1CCc2ccccc21)c1ccc([N+](=O)[O-])o1	nt	2	40*	3687	2	1	-6
O=C(c1ccco1)N1CCN(Cc2nnc(-c3ccccc3)o2)CC1	-2	-10	-6	5113	3	-5	nt
CC1CCC/C(=N\NC(=O)Nc2ccccc2)C1 (stereo not drawn)	4	-6	34*	2580	-4	-1	-20
CN(C)c1ccc(C=c2c3ccccc3n3c2cc(-c2ccc(Cl)cc2)[n+]3C)cc1	nt	-113	47*	2293	-70	7	10
Nc1ccccc1C(=O)N1CCc2ccccc21	4	?	49*	4207	-6	1	-4
COc1cc(C(=S)N2CCCCC2)ccc1OCC(=O)N1CCCC1	5	14	-14	4046	-5	0	nt
C[n+]1cccc2c(Br)ccc([O-])c21	13*	?	103*	3959	-14	3	42*
SMILES	3CLpro inhibitor	BoNT F protease	CCHF vOTU inh-1	Bead autofluor	Anthrax LF prot	BoNT A protease	CCHF vOTU inh-2
c1ccc2c(c1)ncc1cccn12	1	-2	-216	8837	-6	0	nt
Oc1ccc2ccccc2c1C=NC12CN3CCN(CN(C3)C1)C2	1	-18	72*	2414	2	2	73*
C=CCOc1ccc(C(c2c(C(=O)O)[nH]c3ccccc23)c2c(C(=O)O)[nH]c3ccccc23)cc1	5	13	51*	4003	3	-1	-2
COCCCn1c(=O)c2sccc2n2c(CCCC(=O)NCc3ccccc3)nnc12	0	3	2	5743	-1	1	nt
Cc1ccc2nc(C(C)(C)C)c(Cc3ccccc3C(F)(F)F)n2c1	nt	-3	30*	4819	-2	1	17
CN1CCC/C1=C/C=C1\SC(=S)NC1=O	-9	-10	40*	2263	-2	0	33*
COc1ccc(N2C(=O)CC(N3CCN(c4ccccc4)CC3)C2=O)cc1 (stereo not drawn)	3	?	-9	4085	1	0	nt
CN1OC[C@@H]2CN(Cc3ccccc3)[C@H](c3ccc(N4CCCCC4)cc3)C[C@@H]21	nt	-6	5	12789	-22	-7	nt
CCN1CCN(c2ccc(S(=O)(=O)N3CCOCC3)cc2NC(=O)c2ccc(C(F)(F)F)cc2)CC1	nt	16	34*	4196	-2	0	-12
O=C(NCC1CCN(C(=O)C(=O)c2cc3ccccc3o2)CC1)c1cc(C(F)(F)F)cc(C(F)(F)F)c1	nt	nt	37*	nt	nt	nt	-11
CC(C)(C)c1ccccc1NC(=O)c1c(O)c2cccc3c2n(c1=O)CC3	-1	nt	nt	nt	nt	nt	nt
Cc1cc(N2CC(C(=O)Nc3nccs3)CC2=O)ccc1C(C)C (stereo not drawn)	0	8	-3	5198	0	4	nt
CCn1cc([N+](=O)[O-])c(C(=O)N2N=C3/C(=C/c4cccs4)CCCC3C2c2cccs2)n1 (stereo not drawn)	-1	-6	9	21392*	0	-5	nt
COc1ccc(S(=O)(=O)N2CCCCCC2)cc1NC(=O)Cc1cccc(C(F)(F)F)c1	nt	2	12	3745	-5	0	nt
C#CCNC(=O)C[C@H]1C[C@@]2(C(=O)OC)C(=C[C@H](C(C)(C)C)O[C@@H]2C)N(Cc2cccc3ccccc23)C1=O	nt	nt	14	nt	nt	nt	nt
COc1ccc(-c2cccc(C(=O)Nc3ccc(C)cc3)c2)cc1	2	-1	31*	4514	0	-2	-4
